From PubChem BioAssay (NCATS)
Values joined by “and” are separate entries in the source; they are usually repeats but may differ in a detail not shown here. Equal values may be shown once. Inconclusive results are not listed. Values without a mark were called inactive. Active and inactive are the calls of the source. Calls follow the shape of the dose curve; as a rule, active = well fitted curve in the direction sought with a large enough effect; inconclusive = small, poorly fitted or top-dose-only effect, or another doubt; inactive = no such curve, though single readings can be large; an effect the other way counts as inactive or inconclusive.

Legend:
[1] = Viability qHTS for spleen associated tyrosine kinase inhibitor (SYKi) naive MV4-11 cells (AID 1963823); also: nearly all actives have a fitted effect of over 40% in size; also: potency is read from the fitted curve at half-maximal effect
Summary of the method: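 Luminescence from CellTiter-Glo, developed 10 min at room temperature, gave viability of MV4-11 cells never exposed to SYK inhibitor. Cells (500/well) had been incubated with compounds for 72 hr under standard culture conditions.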

[2] = Cellular viability qHTS for adrenocortical cancer (ACC) cell line SW-13 (AID 1963989); details: SW-13 ACC cells viability, CellTiter-Glo, 48 h; activity (max response): active compounds read low;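 also: cells grown in serum-free medium with ITS supplement; % is scaled to controls: 0 for no effect and ±100 for the full control effect; nearly all actives have a fitted effect of over 65% in size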
Summary of the method: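 Luminescent ATP read-out (CellTiter-Glo, 20 min at room temperature) measured metabolically competent SW-13 cells after 48 h compound treatment. Final concentrations spanned up to 46 uM; bortezomib served as positive control.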

[3] = Quantitative highthroughput screen to assess conditional lethalithy of P12 Ichikawa cells grown in Human Plasma-Like Medium with dialyzed fetal bovine serum (HPLM+ds) (AID 1963879); details: Potency: viability; also: potency is read from the fitted curve at half-maximal effect; nearly all actives have a fitted effect of over 35% in size
Summary of the method: (§1)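 Each medium arm—HPLM with 10% dialyzed FBS, or RPMI1640 with 5 mM glucose and 10% untreated or dialyzed FBS—was screened against an 11-point, 3-fold compound titration for 48 h at 37 °C, with CellTiter-Glo luminescence as endpoint.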

[4] = Quantitative highthroughput screen to assess conditional lethalithy of P12 Ichikawa cells grown in RPMI1640 with untreated serum (RPMI+s) (AID 1963881); details: Potency: viability; also: nearly all actives have a fitted effect of over 35% in size; also: potency is read from the fitted curve at half-maximal effect;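 as to Viability: series mostly up to about 46 µM; 100% = DMSO wells and 0% = empty wells without cells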
Summary of the method: as §1

[5] = Quantitative highthroughput screen to assess conditional lethalithy of P12 Ichikawa cells grown in RPMI1640 with dialyzed fetal bovine serum (RPMI+ds) (AID 1963880); details: Potency: P12-Ichikawa viability;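 also: 100% = DMSO wells and 0% = empty wells on each plate; nearly all actives have a fitted effect of over 35% in size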
Summary of the method: as §1

[6] = Quantitative highthroughput screen to assess conditional lethalithy of SEM cells grown in Human Plasma-Like Medium with dialyzed fetal bovine serum (HPLM+ds) (AID 1963882); also: nearly all actives have a fitted effect of over 35% in size; also: potency is read from the fitted curve at half-maximal effect; as to Viability: series mostly up to about 46 µM
Summary of the method: as §1

[7] = Quantitative highthroughput screen to assess conditional lethalithy of SEM cells grown in RPMI1640 with dialyzed fetal bovine serum (RPMI+ds) (AID 1963884); also: nearly all actives have a fitted effect of over 35% in size; also: potency is read from the fitted curve at half-maximal effect;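 as to Viability: series mostly up to about 46 µM; 100% = DMSO control wells and 0% = empty wells without cells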
Summary of the method: as §1

[8] = Cellular viability qHTS for adrenocortical cancer (ACC) cell line NCI-H295R (AID 1963990);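 also: 0% = DMSO only wells and -100% = full killing with cytotoxic reference compound; nearly all actives have a fitted effect of over 60% in size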
Summary of the method: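 IC50 and maximal efficacy derive from four-parameter logistic modelling of titration curves, with reads scaled between DMSO-only wells (0%) and doxorubicin hydrochloride (100% inhibition). Compounds spanned up to 46 uM over 48 h.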

[9] = Quantitative highthroughput screen to assess conditional lethalithy of SEM cells grown in RPMI1640 with unreated serum (RPMI+s) (AID 1963883)
Summary of the method: as §1

[10] = Quantitative highthroughput screen to assess conditional lethalithy of NOMO1 cells grown in Human Plasma-Like Medium with dialyzed fetal bovine serum (HPLM+ds) (AID 1963878)
Summary of the method: as §1

Which results are given for `C#C[C@]1(O)CC[C@H]2[C@@H]3CCC4=CC(=O)CC[C@@H]4[C@H]3CC[C@@]21C`?
Potency [1]: inactive; activity (max response) [2]: 2.7%

What does the source list for `Cc1cc(C(C)(C)C)c(O)c(C)c1CC1=NCCN1`?
Potency [1]: inactive; Potency [3]: 8.33 µM (active); Potency [4]: 10.5 µM (active); activity (max response) [2]: -5.66% and -4.23%

What does the source list for `O=C1OCCN1/N=C/c1ccc([N+](=O)[O-])o1`?
Potency [1]: inactive; activity (max response) [2]: -0.921%

Which results are given for `CC(=O)OC[C@@H]1O[C@@H](n2ccc(=O)[nH]c2=O)[C@H](OC(C)=O)[C@H]1OC(C)=O`?
Potency [1]: inactive; Potency [5]: inactive; Potency [4]: inactive; Potency [6]: inactive; Potency [7]: inactive; activity (max response) [2]: -1.19%; Potency [8]: inactive

With `CCCS(=O)(=O)Nc1ccc(F)c(C(=O)c2c[nH]c3ncc(Cl)cc23)c1F` as the compound, how does the Potency [1] read?
The Potency was 11.6 µM (active).

What about the Potency [6] of the same compound?
Its Potency is 9.35 µM (active).

And the Potency [9]?
Its Potency is 11.8 µM (active).

And the Potency [7]?
Its Potency is 13.2 µM (active).

What does the source list for `CC(C)(C)C(=O)N1N=CC[C@H]1c1ccccc1`?
Potency [1]: 2.35 µM (active); activity (max response) [2]: 3.19%

For `CC(C)=CCC[C@@](C)(O)[C@H]1CC=C(C)CC1`, which Potency [1] is on record?
The Potency was “inactive”.

And the activity (max response) [2]?
The activity (max response) was 18.9%.

Which Potency [1] does the source give for `Nc1ncnc2c1nc(Cl)n2[C@@H]1O[C@H](CO)[C@@H](O)[C@@H]1O` here?
The Potency was 2.35 µM (active).

And the Potency [6]?
The Potency was 11.8 µM (active).

And the Potency [9]?
The Potency was 14.8 µM (active).

What about the Potency [7] of the same compound?
Its Potency is 8.33 µM (active).

What does the source list for `COc1cc2ncnc(-n3nc(-c4ccccn4)nc3N)c2cc1OC`?
Potency [1]: 796 nM (active) and 1.48 µM (active); Potency [10]: 20.9 µM (active); Potency [4]: 26.4 µM (active); Potency [6]: 5.26 µM (active); Potency [9]: 1.32 µM (active); Potency [7]: 2.35 µM (active); activity (max response) [2]: 10.9%; Potency [8]: inactive
